Data on 54 molecules can be found in ChEMBL document CHEMBL3988442, “University of Dundee, Small-Polar-MMV Screening Library” (2021).

Screen size: about 48,000 compounds; about 13,000 (27%) showed an effect of 50% or more. Some of the results follow.

For the assay, the system named is Wolbachia pipientis. The assay can be described thus: Anti-Wolbachia Cell-Based Screen. The note with it: 5 µM. Also noted: scale not given: in the data most compounds retested in dose-response had high values. It is filed as functional.
For `CC(C)(C)c1cnc(CN2CCCC2Cn2cccn2)o1` (centres undefined), the “Percent Effect” value was 3.93%.
Next, `CC1CCc2nc(NS(=O)(=O)c3cnn(C)c3)sc2C1` (centres undefined): 97.97%.
As to `CCn1cc(C(=O)Nc2ccc(C)cc2C(=O)OC)cn1`, the “Percent Effect” value was -8.405%.
For the molecule `COCc1nc(CNC2CCCc3c2cnn3C(C)(C)C)cs1` (centres undefined), the “Percent Effect” value was -7.69%.
The figure for `Cc1ccsc1CNC(=O)Nc1ccn(CCN2CCOCC2)n1` is -52.79%; for `O=C(c1cccc(S(=O)(=O)NCCCn2cccn2)c1)N1CCOCC1` it is -8.398%; for `Cl.NCC1CCCCN1C(=O)Cc1cccc(Cl)c1` (centres undefined) it is -19.94%.
The figure for `Cc1ccc(CN2CCCn3c(nc(Cn4cncn4)cc3=O)C2)s1` is -3.936%; for `CN1CC2(CCN(C(=O)COc3ccc(Cl)cc3Cl)CC2)OC1=O` it is -5.539%.
The figure for `OCC(O)CN1CCc2onc(-c3ccc(C(F)(F)F)cc3)c2C1` (centres undefined) is -7.135%; for `CCOC(=O)CCC(=O)N1CCC(Oc2ccc(C(F)(F)F)cn2)CC1` it is 3.938%.
Consider `Cn1ccnc1-c1nccn1C[C@@H]1CCCN2CCCC[C@H]12`, for which the “Percent Effect” value is -12.88%.
Next, `CCCS(=O)(=O)N1C[C@@H]2CN(Cc3cccs3)CCO[C@@H]2C1.O=C(O)C(F)(F)F`: 8.558%; `CS(=O)(=O)NCc1cncc2c1CCN(C(=O)c1cccnc1)C2.Cl.Cl`: 94.15%; `CC1(C)OCC2(CO1)CN(C(=O)c1ccccc1Cl)C2`: 5.486%.
Next, `Cc1cccc(C(=O)NCCCN2CCN(c3ccccc3)CC2)c1`: 0.2933%; `CN(C)CC(=O)N1CCC2(CC1)CN(c1ncccn1)CCO2.O=C(O)C(F)(F)F`: -4.698%; `COc1ccc(Br)cc1CCC(=O)N1CCC(O)CC1`: -2.628%.
Regarding `O=C([C@@H]1CCCO1)N1CCN(Cc2ccncc2)c2ncccc2C1`, the “Percent Effect” value was 98.82%.
Next, `CCN1C(=O)C2(CCOCC2)c2cc(NC(=O)c3csnn3)ccc21`: 5.242%.
The figure for `CSc1ccc(C(=O)N2CC(=O)N(Cc3cccs3)CC(O)C2)cc1` (centres undefined) is 110.9%.
Next, `Cc1cc(C)n(C2CN(CCC(N)=O)C2)n1`: 109.9%.
For the molecule `Cc1nn(C)c(C)c1CCC(=O)Nc1cn(C)c(=O)n(C)c1=O`, the “Percent Effect” value is listed as -11.84%.
Take `Cc1ccccc1C1(O)CCN(C(=O)CCc2cn3ccccc3n2)C1` (centres undefined): the “Percent Effect” value stood at -1.584%.
Take `CS(=O)(=O)CCSc1cccc(C#N)c1`: the “Percent Effect” value turned out to be -1.405%.
Next, `COc1ccc(C)cc1CSCCn1nc2ccccn2c1=O`: 4.389%; `NC(=O)NC(CC(=O)N1CCc2sccc2C1)c1cccc(Br)c1` (centres undefined): 93.59%.
The figure for `CN(CCO)Cc1nnc(C2CCN(C(=O)C(C)(C)C)CC2)n1C` is 1.717%.
The figure for `COCCS(=O)(=O)NC(C)c1cccc(-n2cccn2)c1` (centres undefined) is 2.381%; for `CN(C)C(CNS(=O)(=O)c1cc(F)ccc1F)c1cccn1C` (centres undefined) it is 10.84%.
Turning to `O=C(Cc1ccccn1)N1CCC2(CC1)CN(CC1CC1)C(=O)CO2.O=C(O)C(F)(F)F`, the “Percent Effect” value is 15%.
As for `O=C(CCN1CCC(c2cc3ccccc3[nH]2)CC1)N1CCOCC1`, the “Percent Effect” value is on record as -13.23%.
For the molecule `O=C(c1ccc2nccn2c1)N(CCO)Cc1ccccc1F`, the “Percent Effect” value is listed as -19.18%.
Next, `CCCNC(=O)C[C@@H]1CCN(C(=O)c2cccnc2)C[C@@H]1CC`: -4.226%; `COCCCN1CCN(c2ncnc3nc(C)cc(C)c23)CC1`: -12.49%.
The figure for `COCCC(=O)NCc1ccc(-c2ccccc2C(=O)O)cn1` is 105.5%; for `CC1CN(C(=O)CCc2cc(Br)cs2)CCO1` (centres undefined) it is -0.4778%; for `COc1ccc(CNCC2CCN(c3ccccc3OC)C2)cc1O` (centres undefined) it is 114.3%.
The figure for `COc1ccc(C(=O)NC2CC2)c(OC2CCN(C(C)CO)CC2)c1` (centres undefined) is -4.273%; for `CN(C(=O)COc1ccc(F)cc1)[C@@H]1CS(=O)(=O)C[C@H]1O` it is 1.163%.
As for `O=C1CC(c2cccc(O)c2)c2c(c(C(=O)O)cn2-c2ccccc2)N1` (centres undefined), the “Percent Effect” value is given as 2.755%.
Next, `Cc1noc(C)c1NC(=O)Cn1cc(Br)ccc1=O`: -4.213%; `Cc1nc(CN2CCN(c3ncnc4ccccc34)CC2)no1`: -20.36%.
Take `CN1CCC(Cc2nc(-c3ccnn3C)n(Cc3ccccc3)n2)CC1`: the “Percent Effect” value is recorded as -2.907%.
Next, `CCCNC(=O)c1ncn2c1CN(CC(C)C)S(=O)(=O)c1ccccc1-2`: 51.12%.
The figure for `CC(=O)NC1CCCN(C(=O)c2ccc(Br)cc2O)C1` (centres undefined) is -3.443%; for `CC(C)Cc1cc(NC(=O)c2cc(Cl)c[nH]2)n(C)n1` it is 97.83%; for `CC(C)(C)c1n[nH]c(C2CN(CCNC3CCCCC3)CCO2)n1` (centres undefined) it is -7.813%.
Next, `CS(=O)(=O)c1ncc(CN2CCN3CCCC3C2)n1CC1CCCCC1` (centres undefined): 0.5285%; `O=C1CCCCCN1CCC(=O)N1CCCC(c2ccn[nH]2)C1` (centres undefined): 2.164%; `O=C(Nc1ccc(F)cc1F)Nc1c[nH]c(=O)[nH]c1=O`: -7.625%.
`CN(C)CCN1CCO[C@@H]2CCN(C(=O)c3cccn3C)CC[C@H]21`: the “Percent Effect” value stood at 111.2%.
The figure for `Cl.Cn1cc(C(=O)NCc2cncc3c2CCN(S(C)(=O)=O)C3)cn1` is 98.76%.
Next, `CCc1nnc(CN2CCC3(CC2)Nc2ccccc2NC3=O)o1`: 8.139%.
